Assay outcomes (PubChem BioAssay)
Hits are enriched below; roughly 7.9% of the tested compounds scored in any of these assays.
HCV inhibitor – qHTS Assay for Inhibitors of Hepatitis C Virus (HCV) | AID 651820, 2012 | Potency, µM (doses to about 41.8 µM), hits mostly inhibitors | Huh7.5.1 HCVcc-Cre infection, luciferase reporter, 44 h | 340,000 tested, 3.4% active; active = well fitted inhibition curve with a large enough effect; inconclusive = small, poorly fitted or top-dose-only effect, or another doubt; inactive = no such curve, though single readings can be large or run the other way
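Compounds are dispensed onto cells plated 4 h earlier at 1,000 per well, with HCVcc-Cre virus (about 0.5 moi) added next. Following 44 h of culture, luminescent signal is measured for 15 sec after 15 min with substrate at room temperature.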
MARV entry inh – qHTS for inhibitors of binding or entry into cells for Marburg Virus | Marburg virus pseudotyped entry inhibition, cell reporter | Potency, µM (doses to about 37.8 µM), hits mostly inhibitors | 300,000 tested, 1.8% active; calls by dose curve; tested in HEK293 cells
HCMV inh – qHTS Assay for inhibitors of the human cytomegalovirus (HCMV); activity change, negative = inhibition, % at 57.5 µM; AID 1259415, 2018; HFF cells, HCMV-luciferase reporter, 72 h; stronger effect = lower value; 410,000 tested, 4.5% active; in the data active = activity change below about -60%; inconclusive = no clear call, values can overlap the other calls; inactive = above about -39%
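HFF cells seeded 16 h at 37C, treated with compounds, infected with luciferase-reporter HCMV at MOI 1 PFU/cell; luciferase read at 72 h post infection, normalized to buffer-only and Salinomycin controls.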
FMDV inh – High Throughput Screening for Foot and Mouth Disease Virus Antivirals; FMDV antiviral cell-based qHTS; AID 1159524, 2015; 410,000 tested, 1.2% active; Potency, µM (series often up to 57.9 µM), usual class: inhibitors; calls by dose curve; tested in HEK293T cells; note: read-out not given here; nearly all actives have a fitted effect of over 45% in size
Lassa entry inh – qHTS for Inhibitors of binding or entry into cells for Lassa Virus; Lassa virus pseudotype entry inhibition, cell reporter; Potency, µM (doses to about 37.9 µM), actives largely listed as inhibitors; 300,000 tested, 1.2% active; AID 540256, 2011; calls by dose curve; tested in HEK293 cells; note: nearly all actives have a fitted effect of over 50% in size
Of the large screens only hits and unclear results are named; the others gave an inactive call.

C=C(Cl)COc1ccc2c(CC)cc(=O)oc2c1	HCV inhibitor 8.9µM (no result: FMDV inh)
CCCNC(=O)C1(C)CCCN(Cc2ccccc2Cl)C1 (configuration not stated)	HCMV inh -76.8 (no result: HCV inhibitor, MARV entry inh, Lassa entry inh)
CC(C)C(=O)Nc1cccc(-c2nc3ncccc3o2)c1	none (no result: MARV entry inh, Lassa entry inh)
O=C(NC1=NCCS1)c1ccccc1Cl	MARV entry inh inconclusive, Lassa entry inh inconclusive
CCS(=O)(=O)c1ncc(Cl)c(C(=O)NCc2ccc(OC)cc2)n1	HCMV inh -96.5, FMDV inh 25.1µM, Lassa entry inh inconclusive (no result: HCV inhibitor, MARV entry inh)
COc1ccc(C(=O)Nc2ccc3c(c2)C(=O)c2ccccc2C3=O)cc1OC	none
O=C(NC1CCCC1)C1C(c2ccccc2)=Nc2ccccc2N1C(=O)c1ccc(C(F)(F)F)cc1 (configuration not stated)	HCMV inh -83.4 (no result: HCV inhibitor, MARV entry inh, Lassa entry inh)
CCCCn1nc(C(=O)N(C)CC(=O)Nc2ccc(F)c(F)c2F)ccc1=O	none
CCCc1nc2ccc(C)cn2c1Cc1ccccc1OC	none (no result: HCV inhibitor, MARV entry inh, Lassa entry inh)
C[C@H]1[C@@H](c2ccccc2)Oc2c(Cl)cccc2S(=O)(=O)N1Cc1ccc(Cl)cc1	none (no result: HCV inhibitor, MARV entry inh, HCMV inh, FMDV inh)
COc1ccc(CCNC(=O)c2ccc3c(Cl)c4c(nc3c2)CCCC4)cc1OC	HCMV inh inconclusive, FMDV inh inconclusive (no result: HCV inhibitor)
CSc1ncc(Cl)c(C(=O)Nc2ccc(S(=O)(=O)N3CCC(C)CC3)cc2)n1	MARV entry inh inconclusive, HCMV inh -77, FMDV inh inconclusive, Lassa entry inh inconclusive (no result: HCV inhibitor)
COC(=O)c1c(C)nn(-c2ccc(F)c(Cl)c2)c1-c1cc(C)on1	HCV inhibitor 8.9µM, MARV entry inh 4.5µM, FMDV inh inconclusive, Lassa entry inh inconclusive
CC1CN=C(c2cc(Cl)c(N)c(Cl)c2)c2c3ccccc3nn21 (configuration not stated)	none (no result: HCV inhibitor, MARV entry inh, FMDV inh, Lassa entry inh)
O=C(C1CCN(c2ncnc3c2nc2n3CCCCC2)CC1)N1CCN(c2cccc(Cl)c2)CC1	HCV inhibitor inconclusive, HCMV inh -91, FMDV inh 22µM (no result: MARV entry inh)
CCC(C(=O)N1CCN(C(=O)c2ccco2)CC1)c1ccccc1 (configuration not stated)	none
C[C@@H]1CN([C@@H](C)CO)C(=O)CCCn2nncc2CO[C@@H]1CN(C)S(=O)(=O)c1ccc2ccccc2c1	none (no result: HCV inhibitor, MARV entry inh, Lassa entry inh)
CC(=O)Nc1ccc(NC(=O)C2CCCN2C(=O)Nc2ccccc2[N+](=O)[O-])cc1 (configuration not stated)	none
COc1ccc(-n2cnnc2SCC(=O)N2CCN(c3ccccc3)CC2)cc1	FMDV inh inconclusive
COc1cc(CN2CCN(Cc3ccc([N+](=O)[O-])cc3)CC2)c([N+](=O)[O-])cc1OC	HCMV inh -76, FMDV inh inconclusive (no result: MARV entry inh, Lassa entry inh)
O=C(Nc1ccncc1)C1CCN(S(=O)(=O)c2ccccc2C(F)(F)F)CC1	HCV inhibitor inconclusive, MARV entry inh inconclusive, HCMV inh inconclusive, FMDV inh inconclusive
O=C(NCc1cccnc1)c1ccc(COc2ccc(Cl)cc2)cc1	HCV inhibitor inconclusive, HCMV inh -86 (no result: MARV entry inh, Lassa entry inh)
CCOc1cc(C(=O)Nc2cc(C)ccc2C)ccc1OCC(=O)N1CCCCC1	HCMV inh -70.7
O=C(/C=C/Nc1ccccc1)C(F)(F)F	MARV entry inh inconclusive, HCMV inh -80
CC(=O)Nc1sc(-c2ccccc2)nc1-c1ccccc1	HCV inhibitor 11µM
Cc1ccc(NC(=O)c2ccc3c(c2)N(CC(=O)N2CCCCC2)C(=O)C(C)(C)O3)cc1	HCV inhibitor 5.6µM
COc1ccc(/C=C/C(=O)OCC(=O)Nc2ccc(S(N)(=O)=O)cc2)cc1OC	none (no result: MARV entry inh, Lassa entry inh)
O=S(=O)(c1cc(F)ccc1F)N1CCC2(CC1)OCCO2	none (no result: MARV entry inh, Lassa entry inh)
CCN(CC)S(=O)(=O)c1cccc(C(=O)N/N=C/c2ccccc2OCC(=O)O)c1	none
CCCCCCCCCCCCCCCC(=O)Nc1ccn(C2OC(CO)C(O)C2O)c(=O)n1 (configuration not stated)	MARV entry inh inconclusive, HCMV inh -98
Cc1cc(C(=O)CSc2ncn[nH]2)c(C)n1-c1cccc(S(=O)(=O)N2CCOCC2)c1	HCV inhibitor inconclusive, MARV entry inh inconclusive, FMDV inh 28µM
COC(=O)C1=C(C)N(Cc2ccccc2)C(=NCc2ccccc2)N[C@H]1c1ccccc1	HCV inhibitor inconclusive, MARV entry inh inconclusive, HCMV inh -70.3 (no result: Lassa entry inh)
Cc1ccc(-c2cccc(CN3CCN(C4CCN(C(C)C)CC4)C(CCO)C3)c2)o1 (configuration not stated)	HCV inhibitor 5µM (no result: MARV entry inh, Lassa entry inh)
Cc1cccc(NC(=S)/N=C(\N)Nc2nc(C)c3ccc(C)cc3n2)c1	HCV inhibitor 2µM, MARV entry inh 11.2µM, Lassa entry inh inconclusive
O=C(c1ccc2nc(-c3ccco3)c(-c3ccco3)nc2c1)N1CCC2(CC1)OCCO2	none (no result: HCMV inh)
COCC(=O)N1CCC2(CC1)CN(C(c1ccccc1)c1ccccc1)C2	none (no result: HCV inhibitor, MARV entry inh, HCMV inh, Lassa entry inh)
Cc1noc2ncnc(NCc3ccc(Cl)cc3)c12	HCMV inh inconclusive, FMDV inh inconclusive (no result: HCV inhibitor, MARV entry inh)
O=C(Cc1ccccc1)N/N=C/c1ccc2cccc(O)c2n1	HCV inhibitor inconclusive, Lassa entry inh inconclusive
COc1ccc(NC(=S)NNc2ccc(C(=O)O)cc2)cc1	MARV entry inh inconclusive, HCMV inh inconclusive, FMDV inh inconclusive
COc1ccccc1NC(=O)N[C@H]1CC[C@@]23CCCN2C(=O)CCC[C@H]3C1Cc1ccccc1 (some centres not stated)	none (no result: HCV inhibitor, MARV entry inh, FMDV inh, Lassa entry inh)
C#CCN1C(=O)CC[C@@]23C1=NC(C(=O)OC)=C(C(=O)OC)[C@@H]2N(CC=C(C)C)c1ccccc13	Lassa entry inh inconclusive (no result: HCV inhibitor, HCMV inh, FMDV inh)
Cc1cc(Br)ccc1SCC(=O)OCC(O)=C(C#N)c1nc2ccccc2[nH]1	MARV entry inh inconclusive
CC(C)(C)OC(=O)N1Cc2ccccc2C[C@H]1C(=O)NCC(=O)Nc1ccc2c(c1)OCCO2	HCMV inh -68, FMDV inh inconclusive (no result: MARV entry inh, Lassa entry inh)
CSc1ccccc1NC(=O)c1ccc(N2CC3CC(C2)c2cccc(=O)n2C3)c(NC(=O)c2ccncc2)c1 (configuration not stated)	none (no result: MARV entry inh, Lassa entry inh)
CCN1c2ccccc2NC2C1C(C(C)=O)C(=O)N2c1ccc(Cl)cc1 (configuration not stated)	HCV inhibitor 10µM, MARV entry inh inconclusive, Lassa entry inh inconclusive (no result: FMDV inh)
O=C(c1cccc(C(F)(F)F)c1)C1CCCN(C(=O)c2cc(C3CC3)[nH]n2)C1 (configuration not stated)	HCV inhibitor inconclusive, HCMV inh -67.5 (no result: MARV entry inh, Lassa entry inh)
Cc1ccccc1OCC(O)CN (configuration not stated)	none
O=c1c2ccccc2nc(/C=C/c2ccccc2O)n1-c1ccc(Br)cc1	HCMV inh -63, FMDV inh inconclusive, Lassa entry inh inconclusive (no result: HCV inhibitor, MARV entry inh)
